Results filed as inconclusive are left out. A call without a number means that no potency is given here. The source made the active and inactive calls. Calls follow the shape of the full dose curve; tested in HEK293 reporter line.
Assay: qHTS for Inhibitors of the Functional Ribonucleoprotein Complex (vRNP) of Lassa (LASV) Arenavirus: LASV Primary Screen - GLuc reporter signal (AID 1347082); also: nearly all actives have a fitted effect of over 60% in size
Details: LASV minigenome vRNP, Gaussia luciferase reporter; series mostly up to 57.5 µM

| Compound | Potency |
| --- | --- |
| NC(N)=NC(=O)c1nc(Cl)c(N)nc1N | inactive |
| CC(C)C(=O)OCc1cccc(OC(=O)[C@@H]2N3C(=O)[C@@H](NC(=O)Cc4ccccc4)[C@H]3SC2(C)C)c1 | inactive |
| c1ccc(CCNc2nc(-c3ccccc3)cs2)cc1 | inactive |
| O=C(CCCN1CCN(c2ccccn2)CC1)c1ccc(F)cc1 | inactive |
| CCc1oc2ccccc2c1C(=O)c1cc(Br)c(O)c(Br)c1 | inactive |
| COC1=C(OC)C(=O)C(CCCCCCCCCCO)=C(C)C1=O | inactive |
| CCN(CC)CCOCCOC(=O)C1(c2ccccc2)CCCC1 | inactive |
| NC(=O)c1ncn([C@@H]2O[C@H](CO)[C@@H](O)[C@H]2O)c1N | inactive |
| O=C(NCCc1c[nH]c2ccccc12)c1cccnc1 | inactive |
| CCCOC(C(=O)OC1CCN(C)CC1)(c1ccccc1)c1ccccc1 | inactive |
| c1ccc2[nH]c(-c3cscn3)nc2c1 | inactive |
| C[N+]1(C)CCC(=C(c2ccccc2)c2ccccc2)CC1 | inactive |
| O=C(Nc1ccc([N+](=O)[O-])cc1)Nc1ccc([N+](=O)[O-])cc1 | inactive |
| CC(C)Cn1cnc2c1c(=O)n(C)c(=O)n2C | inactive |
| Nc1nc2ncc(CNc3ccc(C(=O)N[C@@H](CCC(=O)O)C(=O)O)cc3)nc2c(=O)[nH]1 | inactive |
| C=CCc1cc(OC)c(O)c(C(=O)NCCO)c1 | inactive |
| CCN(CC)CCSC(=O)C(c1ccccc1)c1ccccc1 | inactive |
| NC[C@H]1O[C@H](O[C@H]2[C@H](O)[C@@H](O[C@H]3O[C@H](CO)[C@@H](O)[C@H](N)[C@H]3O)[C@H](N)C[C@@H]2N)[C@H](N)[C@@H](O)[C@@H]1O | inactive |
| COc1cc(NS(=O)(=O)c2ccc(N)cc2)ncn1 | inactive |
| CO[C@]1(NC(=O)CSC(F)F)C(=O)N2C(C(=O)O)=C(CSc3nnnn3CCO)CO[C@H]21 | inactive |

| Compound | Potency |
| --- | --- |
| O=[N+]([O-])c1nccn1CO[C@@H](CO)[C@H](O)CO | inactive |
| CN1CCN(c2cc3c(nn2)Oc2ccccc2N3C)CC1 | inactive |
| Cc1ncc([N+](=O)[O-])n1C | inactive |
| CCCCN(CCCC)C(C(N)=O)c1ccc(OC)cc1 (stereo not given) | inactive |
| C=CC[N+]1([C@H]2C[C@H]3[C@@H]4CC[C@H]5C[C@H](OC(C)=O)[C@@H](N6CCCCC6)C[C@]5(C)[C@H]4CC[C@]3(C)[C@H]2OC(=O)CC)CCCCC1 | inactive |
| Cc1c(C)c2c(c(C)c1OC(=O)CCC(=O)OCCO)CC[C@@](C)(CCC[C@H](C)CCC[C@H](C)CCCC(C)C)O2 | inactive |
| CN1CCOC(c2ccccc2)c2ccccc2C1 (stereo not given) | inactive |
| CC1(C)O[C@@H]2C[C@H]3[C@@H]4C[C@H](F)C5=CC(=O)CC[C@]5(C)[C@H]4[C@@H](O)C[C@]3(C)[C@]2(C(=O)CO)O1 | inactive |
| CN(C)C(=O)Oc1cccc([N+](C)(C)C)c1 | inactive |
| CO/N=C(\C(=O)O)c1csc(NC(=O)CCl)n1 | inactive |
| CC(C)(C)C(=O)OCOC(=O)C1N2C(=O)CC2S(=O)(=O)C1(C)C (stereo not given) | inactive |
| Nc1ccncc1N | inactive |
| CC(=O)N[C@H]1[C@H]([C@H](O)[C@H](O)CO)OC(C(=O)O)=C[C@@H]1N=C(N)N | inactive |
| COc1ccc(CN(CCN(C)C)c2ccccn2)cc1 | inactive |
| CC(=O)O[C@H]1CC[C@@]2(C)C(=CC[C@@H]3[C@@H]2CC[C@]2(C)C(C(C)=O)=CC[C@@H]32)C1 | inactive |
| C[N+](C)(C)CCOC(=O)CCC(=O)OCC[N+](C)(C)C | inactive |
| O=C1NC2CCCCN2C12CCN(CCCN1c3ccccc3CCc3ccc(Cl)cc31)CC2 (stereo not given) | inactive |
| NS(=O)(=O)c1cc(C(=O)O)c(NCc2ccco2)cc1Cl | inactive |
| Cc1c(F)cc2c(=O)c(C(=O)O)cn3c2c1CCC3C (stereo not given) | inactive |
| CCN(CCCCOC(=O)c1ccc(OC)c(OC)c1)C(C)Cc1ccc(OC)cc1 (stereo not given) | inactive |

Assay: qHTS for Inhibitors of the Functional Ribonucleoprotein Complex (vRNP) of Lassa (LASV) Arenavirus: Viability assay - alamar blue signal for LASV Primary Screen (AID 1347083); also: nearly all actives have a fitted effect of over 80% in size
Details: cell viability, alamar blue fluorescence (LASV minigenome counter-screen); series mostly up to 57.5 µM

| Compound | Potency |
| --- | --- |
| NC(N)=NC(=O)c1nc(Cl)c(N)nc1N | inactive |
| CC(C)C(=O)OCc1cccc(OC(=O)[C@@H]2N3C(=O)[C@@H](NC(=O)Cc4ccccc4)[C@H]3SC2(C)C)c1 | inactive |
| c1ccc(CCNc2nc(-c3ccccc3)cs2)cc1 | inactive |
| O=C(CCCN1CCN(c2ccccn2)CC1)c1ccc(F)cc1 | inactive |
| CCc1oc2ccccc2c1C(=O)c1cc(Br)c(O)c(Br)c1 | inactive |
| COC1=C(OC)C(=O)C(CCCCCCCCCCO)=C(C)C1=O | inactive |
| CCN(CC)CCOCCOC(=O)C1(c2ccccc2)CCCC1 | inactive |
| NC(=O)c1ncn([C@@H]2O[C@H](CO)[C@@H](O)[C@H]2O)c1N | inactive |
| O=C(NCCc1c[nH]c2ccccc12)c1cccnc1 | inactive |
| CCCOC(C(=O)OC1CCN(C)CC1)(c1ccccc1)c1ccccc1 | inactive |
| c1ccc2[nH]c(-c3cscn3)nc2c1 | inactive |
| C[N+]1(C)CCC(=C(c2ccccc2)c2ccccc2)CC1 | inactive |
| O=C(Nc1ccc([N+](=O)[O-])cc1)Nc1ccc([N+](=O)[O-])cc1 | inactive |
| CC(C)Cn1cnc2c1c(=O)n(C)c(=O)n2C | inactive |
| Nc1nc2ncc(CNc3ccc(C(=O)N[C@@H](CCC(=O)O)C(=O)O)cc3)nc2c(=O)[nH]1 | inactive |
| C=CCc1cc(OC)c(O)c(C(=O)NCCO)c1 | inactive |
| CCN(CC)CCSC(=O)C(c1ccccc1)c1ccccc1 | inactive |
| NC[C@H]1O[C@H](O[C@H]2[C@H](O)[C@@H](O[C@H]3O[C@H](CO)[C@@H](O)[C@H](N)[C@H]3O)[C@H](N)C[C@@H]2N)[C@H](N)[C@@H](O)[C@@H]1O | inactive |
| COc1cc(NS(=O)(=O)c2ccc(N)cc2)ncn1 | inactive |
| CO[C@]1(NC(=O)CSC(F)F)C(=O)N2C(C(=O)O)=C(CSc3nnnn3CCO)CO[C@H]21 | inactive |

| Compound | Potency |
| --- | --- |
| O=[N+]([O-])c1nccn1CO[C@@H](CO)[C@H](O)CO | inactive |
| CN1CCN(c2cc3c(nn2)Oc2ccccc2N3C)CC1 | inactive |
| Cc1ncc([N+](=O)[O-])n1C | inactive |
| CCCCN(CCCC)C(C(N)=O)c1ccc(OC)cc1 (stereo not given) | inactive |
| C=CC[N+]1([C@H]2C[C@H]3[C@@H]4CC[C@H]5C[C@H](OC(C)=O)[C@@H](N6CCCCC6)C[C@]5(C)[C@H]4CC[C@]3(C)[C@H]2OC(=O)CC)CCCCC1 | inactive |
| Cc1c(C)c2c(c(C)c1OC(=O)CCC(=O)OCCO)CC[C@@](C)(CCC[C@H](C)CCC[C@H](C)CCCC(C)C)O2 | inactive |
| CN1CCOC(c2ccccc2)c2ccccc2C1 (stereo not given) | inactive |
| CC1(C)O[C@@H]2C[C@H]3[C@@H]4C[C@H](F)C5=CC(=O)CC[C@]5(C)[C@H]4[C@@H](O)C[C@]3(C)[C@]2(C(=O)CO)O1 | inactive |
| CN(C)C(=O)Oc1cccc([N+](C)(C)C)c1 | inactive |
| CO/N=C(\C(=O)O)c1csc(NC(=O)CCl)n1 | inactive |
| CC(C)(C)C(=O)OCOC(=O)C1N2C(=O)CC2S(=O)(=O)C1(C)C (stereo not given) | inactive |
| Nc1ccncc1N | inactive |
| CC(=O)N[C@H]1[C@H]([C@H](O)[C@H](O)CO)OC(C(=O)O)=C[C@@H]1N=C(N)N | inactive |
| COc1ccc(CN(CCN(C)C)c2ccccn2)cc1 | inactive |
| CC(=O)O[C@H]1CC[C@@]2(C)C(=CC[C@@H]3[C@@H]2CC[C@]2(C)C(C(C)=O)=CC[C@@H]32)C1 | inactive |
| C[N+](C)(C)CCOC(=O)CCC(=O)OCC[N+](C)(C)C | inactive |
| O=C1NC2CCCCN2C12CCN(CCCN1c3ccccc3CCc3ccc(Cl)cc31)CC2 (stereo not given) | inactive |
| NS(=O)(=O)c1cc(C(=O)O)c(NCc2ccco2)cc1Cl | inactive |
| Cc1c(F)cc2c(=O)c(C(=O)O)cn3c2c1CCC3C (stereo not given) | inactive |
| CCN(CCCCOC(=O)c1ccc(OC)c(OC)c1)C(C)Cc1ccc(OC)cc1 (stereo not given) | inactive |

From PubChem BioAssay (NCATS)
